# Where “and” joins values, the source holds several entries; their conditions need not be identical. Equal entries are not always repeated. Results filed as inconclusive are left out. Some compounds were tested as several samples or in several runs, with calls that do not always agree. Calls of active or inactive are those of the source. The calls were made as follows, unless noted: active = hit-call score of the fitted dose curve at least 0.9, where 1 is the maximum; inactive = score below 0.9.
# What was measured:
# [1] = biological target: Estrogen-related receptor gamma (Homo sapiens) (UniProt P62508); experiment: ATG_ERRg_TRANS: Attagene TRANS-FACTORIAL HepG2 Assay for human Estrogen-Related Receptor gamma (ERRg) (AID 2282977; active = hit-call score of the fitted dose curve at least 0.9, where 1 is the maximum;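 also: hits increase reporter signal over DMSO so potencies reflect activators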); conditions: HepG2 Attagene TRANS reporter, ERRg transactivation
# Summary of the method: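 Exogenous NR-Gal4 chimera activity was assessed in HepG2 cells bearing transfected GAL4-UAS reporters. After 24 h dosing, total RNA underwent RT-PCR, fluorescent primer extension and HpaI digestion before capillary electrophoresis, with gain of signal scored against DMSO.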
# [2] = biological target: Glucocorticoid receptor (Homo sapiens) (UniProt P04150); experiment: ATG_GR_TRANS: Attagene TRANS-FACTORIAL HepG2 Assay for human Glucocorticoid Receptor (GR) (AID 2282978; active = hit-call score of the fitted dose curve at least 0.9, where 1 is the maximum;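 also: activators score as hits since higher reporter transcript over DMSO is fitted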); conditions: HepG2 Attagene TRANS GR reporter, mRNA transcription
# Summary of the method: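 HepG2 transient transfection, multiple reporter units, GAL4-UAS under NR-GAL4 chimera control. 24 h treatment. Reporter mRNA by RT-PCR/CE fluorescence, DMSO as negative control.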
# [3] = biological target: Oxysterols receptor LXR-alpha (Homo sapiens) (UniProt Q13133); experiment: ATG_LXRa_TRANS: Attagene TRANS-FACTORIAL HepG2 Assay for human Liver X Receptor alpha (LXRa) (AID 2282980; active = hit-call score of the fitted dose curve at least 0.9, where 1 is the maximum); conditions: HepG2 Attagene TRANS reporter, LXRa transactivation
# Summary of the method: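 HepG2 cells were transiently transfected with multiplexed reporter units driven by chimeric LXRa–GAL4 fusion proteins, then dosed for 24 h. Reporter mRNA was quantified by RT-PCR, fluorescent labelling and capillary electrophoresis; gain of signal fitted against DMSO baseline.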
# [4] = ATG_M_06_TRANS: Attagene TRANS-FACTORIAL HepG2 Assay for M06 Transcription Factor (Internal Marker) (AID 2282983; active = hit-call score of the fitted dose curve at least 0.9, where 1 is the maximum); conditions: HepG2 Attagene TRANS M06 internal marker reporter
# Summary of the method: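 In this multiplexed HepG2 system, compounds are incubated 24 h with cells carrying GAL4-UAS reporter units. Reporter RNA is amplified and resolved by capillary electrophoresis, and induction is scored against DMSO.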
# [5] = ATG_M_32_TRANS: Attagene TRANS-FACTORIAL HepG2 Assay for M32 Transcription Factor (Internal Marker) (AID 2282984; active = hit-call score of the fitted dose curve at least 0.9, where 1 is the maximum;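 also: transcript level of a background control reporter unit measured by RT-PCR and capillary electrophoresis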); conditions: HepG2 Attagene TRANS M32 internal marker reporter
# Summary of the method: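 Fluorescence-detected mRNA induction, HepG2 liver cells, 24 h after dosing. Multiple GAL4-UAS reporter units introduced by transient transfection; background-control endpoint analysed for gain of signal against DMSO.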
# [6] = biological target: Nuclear receptor subfamily 4 group A member 2 (Homo sapiens) (UniProt P43354); experiment: ATG_NURR1_TRANS: Attagene TRANS-FACTORIAL HepG2 Assay for human Nuclear Receptor Related Protein 1 (NURR1) (AID 2282985; active = hit-call score of the fitted dose curve at least 0.9, where 1 is the maximum); conditions: HepG2 Attagene TRANS reporter, mRNA readout
# Summary of the method: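 Chimeric NR-Gal4 proteins were expressed in human HepG2 cells bearing GAL4-UAS reporter units, and induced reporter mRNA was quantified 24 h post-dosing by RT-PCR and capillary electrophoresis.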
# [7] = biological target: Transcriptional activator Myb (Homo sapiens) (UniProt P10242); experiment: ATG_Myb_CIS: Attagene CIS-FACTORIAL HepG2 Assay for human Myeloblastosis (Myb) Proto-Oncogene Transcription Factor (AID 2282986); conditions: HepG2 Attagene CIS-FACTORIAL Myb reporter transcription; actives raise or lower the signal
# Summary of the method: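 Multiplexed cis-reporter system in HepG2: transient transfection, 24 h treatment, mRNA readout by RT-PCR and capillary electrophoresis. Both increases and decreases are scored versus DMSO negative control.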
# [8] = biological target: Nuclear respiratory factor 1 (Homo sapiens) (UniProt Q16656); experiment: ATG_NRF1_CIS: Attagene CIS-FACTORIAL HepG2 Assay for human Nuclear Respiratory Factor 1 (NRF1) Orphan Gene (AID 2282987); conditions: HepG2 NRF1 cis-element reporter, Attagene multiplex; actives raise or lower the signal
# Summary of the method: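 Endogenous factor activity was captured via cis-element-driven reporter transcripts in HepG2 cells. Following 24 h chemical treatment, transcripts were quantified by RT-PCR and capillary electrophoresis.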
# [9] = ATG_NFI_CIS: Attagene CIS-FACTORIAL HepG2 Assay for human Nuclear Factor I (NFI) (AID 2282989); conditions: HepG2 cis-regulatory reporter, NFI response element transcription; actives raise or lower the signal
# Summary of the method: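 Transfected HepG2 liver cells, exposed 24 h, supplied total RNA for oligo(dT) reverse transcription and reporter-specific PCR. Labelled, HpaI-cut fragments were sized by capillary electrophoresis; DMSO set the baseline for bidirectional fitting.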
# [10] = biological target: Myc proto-oncogene protein (Homo sapiens) (UniProt P01106); experiment: ATG_Myc_CIS: Attagene CIS-FACTORIAL HepG2 Assay for human Myelocytomatosis (Myc) Proto-Oncogene Transcription Factor (AID 2282990); conditions: HepG2, Attagene cis-reporter transcription factor activity; actives raise or lower the signal
# Summary of the method: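 Multiplexed cis-reporter transcription in HepG2 cells after 24 h chemical treatment. Reporter mRNA measured by RT-PCR and capillary electrophoresis fluorescence; activity fitted bidirectionally against DMSO control.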
# [11] = ATG_NF_kB_CIS: Attagene CIS-FACTORIAL HepG2 Assay for human Nuclear Factor Kappa B (NF-kB) (AID 2282991); conditions: HepG2 Attagene cis-factorial NF-kB reporter mRNA; actives raise or lower the signal
# Summary of the method: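 After 24 h compound incubation, transfected HepG2 cells yield total RNA; reporter cDNA is PCR-amplified, end-labelled with 6-FAM, HpaI-digested and analysed on a genetic analyser. Endogenous factor activity, DMSO-referenced bidirectional fit.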
# [12] = ATG_NRF2_ARE_CIS: Attagene CIS-FACTORIAL HepG2 Assay for human Nuclear Factor Erythroid 2 Related Factor 2 (NFR2) response to Antioxidant Response Elements (ARE) (AID 2282992); conditions: HepG2 Attagene ARE/NRF2 reporter, transcription factor activity; actives raise or lower the signal
# Summary of the method: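 Endogenous transcription factor activity read out as reporter transcript levels (RT-PCR plus capillary electrophoresis, fluorescence) in transiently transfected HepG2 cells. Measured at 24 h after dosing; gain or loss of signal fitted versus DMSO.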
# [13] = ATG_Oct_MLP_CIS: Attagene CIS-FACTORIAL HepG2 Assay for human Octamer-Binding Transcription Factor (Oct) (AID 2282993); conditions: HepG2 Attagene cis-factorial Oct reporter, mRNA; actives raise or lower the signal
# Summary of the method: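 Using HepG2 cells bearing transfected cis-reporter constructs, mRNA induction was read after 24 h by fluorescent RT-PCR and capillary electrophoresis, with DMSO defining baseline for gain- or loss-of-signal fits.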
# [14] = biological target: Cellular tumor antigen p53 (Homo sapiens) (UniProt P04637); experiment: ATG_p53_CIS: Attagene CIS-FACTORIAL HepG2 Assay for human p53 Transcription Factor (AID 2282994); conditions: HepG2 p53 cis-element reporter, Attagene mRNA; actives raise or lower the signal
# Summary of the method: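 Endogenous p53 activity read in transiently transfected HepG2 from a cis-element-driven reporter transcript after 24 h exposure. RNA reverse-transcribed, PCR-amplified, fluorescently labelled and sized by capillary electrophoresis; gain or loss fitted against DMSO baseline.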
# [15] = biological target: Oxysterols receptor LXR-beta (Homo sapiens) (UniProt P55055); experiment: ATG_LXRb_TRANS: Attagene TRANS-FACTORIAL HepG2 Assay for human Liver X Receptor beta (LXRb) (AID 2282981; active = hit-call score of the fitted dose curve at least 0.9, where 1 is the maximum); conditions: HepG2 Attagene TRANS GAL4-LXRb reporter, mRNA
# Summary of the method: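 Liver-derived HepG2 cells transfected with Gal4-responsive reporters were dosed for 24 h. Activation was scored as rise in reporter mRNA, by RT-PCR and capillary electrophoresis, above DMSO baseline.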
# [16] = BSK_3C_TissueFactor: BioMAP Diversity Plus: 3C Assay for Tissue Factor Biomarker Activity (AID 2282997); conditions: BioMAP 3C HUVEC, tissue factor biomarker readout; actives raise or lower the signal
# Summary of the method: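 Readout: Tissue Factor ELISA. Cells: human primary umbilical vein endothelium. Time: 24 h after dosing. Analysis: bidirectional fit, DMSO baseline.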
# [17] = BSK_3C_uPAR: BioMAP Diversity Plus: 3C Assay for Urokinase-type plasminogen activator receptor (uPAR) Biomarker Activity (AID 2282998); conditions: BioMAP 3C HUVEC, uPAR biomarker ELISA; actives raise or lower the signal
# Summary of the method: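 In this endothelial cell-based assay, human umbilical vein primary cells were treated with chemicals and harvested at 24 h. uPAR was quantified using ELISA, with gains or losses fitted relative to DMSO controls.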
# [18] = biological target: Bile acid receptor (Homo sapiens) (UniProt Q96RI1); experiment: ATG_FXR_TRANS: Attagene TRANS-FACTORIAL HepG2 Assay for Farnesoid X Receptor (FXR) (AID 2282979; active = hit-call score of the fitted dose curve at least 0.9, where 1 is the maximum;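 also: hits raise reporter mRNA above DMSO so AC50 marks FXR activation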); conditions: HepG2 Attagene TRANS FXR-GAL4 reporter transcription
# Summary of the method: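 HepG2 cells transiently transfected with reporter constructs in which a chimeric FXR-GAL4 protein drives a GAL4-UAS reporter; 24 h compound exposure. Reporter mRNA measured by RT-PCR, FAM labelling, HpaI digestion and capillary electrophoresis; gain-of-signal versus DMSO.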
# Nuclear receptor subfamily 4 group A member 2 (Homo sapiens), sequence (P43354 whole entry, looked up, the tested form may be a part): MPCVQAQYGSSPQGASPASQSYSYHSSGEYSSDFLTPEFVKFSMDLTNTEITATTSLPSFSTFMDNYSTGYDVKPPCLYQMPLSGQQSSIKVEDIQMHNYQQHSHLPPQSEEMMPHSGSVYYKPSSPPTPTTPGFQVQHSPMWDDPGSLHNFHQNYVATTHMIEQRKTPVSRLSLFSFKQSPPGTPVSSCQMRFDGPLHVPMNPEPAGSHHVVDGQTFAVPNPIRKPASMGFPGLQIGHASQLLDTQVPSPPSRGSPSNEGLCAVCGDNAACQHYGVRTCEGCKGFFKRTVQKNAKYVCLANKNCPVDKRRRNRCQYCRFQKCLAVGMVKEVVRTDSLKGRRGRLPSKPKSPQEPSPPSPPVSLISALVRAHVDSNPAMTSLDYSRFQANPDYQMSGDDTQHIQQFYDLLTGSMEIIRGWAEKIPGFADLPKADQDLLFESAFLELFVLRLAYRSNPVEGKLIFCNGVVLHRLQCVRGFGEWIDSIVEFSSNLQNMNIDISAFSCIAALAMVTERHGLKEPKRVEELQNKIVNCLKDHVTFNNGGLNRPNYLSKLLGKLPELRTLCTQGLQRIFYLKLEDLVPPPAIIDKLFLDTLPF
# Oxysterols receptor LXR-alpha (Homo sapiens), sequence (Q13133 whole entry, looked up, the tested form may be a part): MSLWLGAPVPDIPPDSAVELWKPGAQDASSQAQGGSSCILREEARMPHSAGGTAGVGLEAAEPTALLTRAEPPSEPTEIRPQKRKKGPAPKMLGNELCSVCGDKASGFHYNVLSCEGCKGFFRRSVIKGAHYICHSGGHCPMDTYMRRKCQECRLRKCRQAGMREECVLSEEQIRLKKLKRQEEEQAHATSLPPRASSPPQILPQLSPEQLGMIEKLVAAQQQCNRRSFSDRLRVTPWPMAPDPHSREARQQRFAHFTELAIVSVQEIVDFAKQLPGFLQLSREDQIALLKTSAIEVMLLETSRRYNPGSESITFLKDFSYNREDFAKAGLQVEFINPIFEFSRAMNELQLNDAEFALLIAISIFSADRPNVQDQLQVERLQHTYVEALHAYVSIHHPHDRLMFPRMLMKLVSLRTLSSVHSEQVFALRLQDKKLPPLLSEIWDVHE
# Nuclear respiratory factor 1 (Homo sapiens), sequence (Q16656 whole entry, looked up): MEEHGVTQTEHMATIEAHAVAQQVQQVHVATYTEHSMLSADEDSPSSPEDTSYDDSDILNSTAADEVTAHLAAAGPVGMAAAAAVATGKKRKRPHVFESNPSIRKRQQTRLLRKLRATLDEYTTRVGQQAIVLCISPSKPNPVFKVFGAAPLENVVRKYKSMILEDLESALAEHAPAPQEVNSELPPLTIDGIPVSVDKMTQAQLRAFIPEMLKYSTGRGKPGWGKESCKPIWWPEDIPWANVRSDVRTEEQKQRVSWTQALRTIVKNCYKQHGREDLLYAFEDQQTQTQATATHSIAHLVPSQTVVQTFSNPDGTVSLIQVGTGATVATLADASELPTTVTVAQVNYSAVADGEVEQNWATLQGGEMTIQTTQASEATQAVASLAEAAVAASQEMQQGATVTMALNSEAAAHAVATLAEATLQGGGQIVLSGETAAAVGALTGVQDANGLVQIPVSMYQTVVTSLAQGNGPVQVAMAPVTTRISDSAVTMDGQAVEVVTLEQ
# Transcriptional activator Myb (Homo sapiens), sequence (P10242 whole entry, looked up): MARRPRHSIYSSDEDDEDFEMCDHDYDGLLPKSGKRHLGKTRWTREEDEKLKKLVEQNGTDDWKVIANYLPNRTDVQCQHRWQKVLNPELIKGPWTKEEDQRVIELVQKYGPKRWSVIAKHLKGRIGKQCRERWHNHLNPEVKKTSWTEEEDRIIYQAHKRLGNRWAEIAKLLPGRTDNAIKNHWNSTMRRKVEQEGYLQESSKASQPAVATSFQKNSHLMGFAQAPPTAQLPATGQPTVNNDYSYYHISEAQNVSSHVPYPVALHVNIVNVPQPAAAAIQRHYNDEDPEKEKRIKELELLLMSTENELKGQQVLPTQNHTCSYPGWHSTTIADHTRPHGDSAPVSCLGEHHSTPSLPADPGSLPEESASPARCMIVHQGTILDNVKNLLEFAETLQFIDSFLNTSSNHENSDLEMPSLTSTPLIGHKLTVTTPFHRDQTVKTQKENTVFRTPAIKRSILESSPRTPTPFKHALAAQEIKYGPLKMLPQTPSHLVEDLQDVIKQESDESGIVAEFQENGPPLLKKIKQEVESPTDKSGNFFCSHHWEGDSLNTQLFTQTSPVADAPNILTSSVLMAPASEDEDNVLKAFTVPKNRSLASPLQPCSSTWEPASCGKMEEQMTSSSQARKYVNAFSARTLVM
# Cellular tumor antigen p53 (Homo sapiens), sequence (P04637 whole entry, looked up): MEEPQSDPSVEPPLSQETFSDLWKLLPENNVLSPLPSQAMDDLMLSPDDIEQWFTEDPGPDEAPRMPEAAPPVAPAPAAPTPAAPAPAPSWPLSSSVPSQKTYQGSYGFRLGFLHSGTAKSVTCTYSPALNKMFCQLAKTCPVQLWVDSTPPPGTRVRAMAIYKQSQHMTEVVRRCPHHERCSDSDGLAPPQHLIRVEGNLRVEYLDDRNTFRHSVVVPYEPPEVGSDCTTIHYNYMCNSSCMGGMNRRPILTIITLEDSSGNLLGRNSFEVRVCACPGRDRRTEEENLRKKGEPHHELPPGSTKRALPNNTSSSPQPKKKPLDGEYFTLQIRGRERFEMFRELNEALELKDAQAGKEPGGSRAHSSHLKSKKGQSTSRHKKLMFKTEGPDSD
# Bile acid receptor (Homo sapiens), sequence (Q96RI1 whole entry, looked up, the tested form may be a part): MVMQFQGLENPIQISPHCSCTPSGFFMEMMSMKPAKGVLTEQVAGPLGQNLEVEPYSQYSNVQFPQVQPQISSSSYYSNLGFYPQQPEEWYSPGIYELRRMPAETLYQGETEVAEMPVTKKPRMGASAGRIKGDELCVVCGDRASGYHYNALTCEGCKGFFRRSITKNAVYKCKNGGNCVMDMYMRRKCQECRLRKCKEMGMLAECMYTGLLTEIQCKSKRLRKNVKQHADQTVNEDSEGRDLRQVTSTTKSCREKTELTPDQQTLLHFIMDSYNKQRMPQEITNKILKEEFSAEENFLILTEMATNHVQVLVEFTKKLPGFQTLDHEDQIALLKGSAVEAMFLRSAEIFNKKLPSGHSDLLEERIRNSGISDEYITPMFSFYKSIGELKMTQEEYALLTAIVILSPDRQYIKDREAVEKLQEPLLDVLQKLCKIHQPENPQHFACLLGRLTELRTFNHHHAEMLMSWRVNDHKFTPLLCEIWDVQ
# Oxysterols receptor LXR-beta (Homo sapiens), sequence (P55055 whole entry, looked up, the tested form may be a part): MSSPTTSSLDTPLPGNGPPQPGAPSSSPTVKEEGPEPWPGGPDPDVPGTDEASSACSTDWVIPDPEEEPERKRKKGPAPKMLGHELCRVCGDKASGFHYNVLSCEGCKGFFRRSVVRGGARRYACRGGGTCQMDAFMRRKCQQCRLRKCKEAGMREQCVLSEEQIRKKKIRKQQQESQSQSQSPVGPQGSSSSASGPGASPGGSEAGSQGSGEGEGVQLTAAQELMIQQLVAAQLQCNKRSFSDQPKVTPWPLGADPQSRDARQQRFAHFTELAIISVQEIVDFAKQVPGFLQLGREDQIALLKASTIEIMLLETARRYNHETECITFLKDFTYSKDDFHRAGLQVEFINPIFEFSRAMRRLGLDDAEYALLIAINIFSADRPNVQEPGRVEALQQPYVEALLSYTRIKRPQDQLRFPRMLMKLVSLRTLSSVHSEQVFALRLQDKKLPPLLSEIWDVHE
# Glucocorticoid receptor (Homo sapiens), sequence (P04150 whole entry, looked up, the tested form may be a part): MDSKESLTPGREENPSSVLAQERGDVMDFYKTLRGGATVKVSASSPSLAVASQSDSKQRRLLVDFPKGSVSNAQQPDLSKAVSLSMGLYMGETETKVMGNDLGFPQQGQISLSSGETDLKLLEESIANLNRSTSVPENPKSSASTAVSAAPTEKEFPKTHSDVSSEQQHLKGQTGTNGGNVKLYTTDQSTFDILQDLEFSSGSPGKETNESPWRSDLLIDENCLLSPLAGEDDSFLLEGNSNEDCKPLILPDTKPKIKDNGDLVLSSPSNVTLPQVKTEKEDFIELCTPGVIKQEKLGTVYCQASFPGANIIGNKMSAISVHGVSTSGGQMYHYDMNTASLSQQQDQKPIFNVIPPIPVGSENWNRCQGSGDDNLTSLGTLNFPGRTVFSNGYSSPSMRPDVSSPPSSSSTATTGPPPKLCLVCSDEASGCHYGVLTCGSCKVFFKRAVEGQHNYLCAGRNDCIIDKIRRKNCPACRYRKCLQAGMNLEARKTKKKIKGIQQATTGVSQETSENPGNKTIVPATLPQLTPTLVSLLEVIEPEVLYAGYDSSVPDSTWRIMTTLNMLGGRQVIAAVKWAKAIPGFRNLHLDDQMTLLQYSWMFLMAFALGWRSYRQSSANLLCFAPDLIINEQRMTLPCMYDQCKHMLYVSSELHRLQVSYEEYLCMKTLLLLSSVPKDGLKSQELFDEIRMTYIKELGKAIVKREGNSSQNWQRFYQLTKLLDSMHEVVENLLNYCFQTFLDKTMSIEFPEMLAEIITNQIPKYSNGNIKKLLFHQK
# Myc proto-oncogene protein (Homo sapiens), sequence (P01106 whole entry, looked up): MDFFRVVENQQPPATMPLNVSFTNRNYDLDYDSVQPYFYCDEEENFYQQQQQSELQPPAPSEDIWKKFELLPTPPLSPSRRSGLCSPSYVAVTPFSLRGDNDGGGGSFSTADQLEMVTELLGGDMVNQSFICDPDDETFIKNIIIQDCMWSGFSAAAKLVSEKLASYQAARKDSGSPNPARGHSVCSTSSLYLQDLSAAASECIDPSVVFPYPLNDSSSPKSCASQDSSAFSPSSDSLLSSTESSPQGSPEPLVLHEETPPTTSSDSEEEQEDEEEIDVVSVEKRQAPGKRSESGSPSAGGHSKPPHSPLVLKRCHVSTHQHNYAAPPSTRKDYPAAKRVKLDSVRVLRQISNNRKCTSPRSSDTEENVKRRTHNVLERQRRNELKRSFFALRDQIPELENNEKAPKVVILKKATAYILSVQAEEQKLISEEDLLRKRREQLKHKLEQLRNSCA
compound,measurement,setting,value
O=C1C(Cl)=C(Cl)C(=O)c2ccccc21,outcome,[1],inactive
same,outcome,[2],inactive
same,outcome,[3],inactive
same,outcome,[4],inactive
same,outcome,[5],inactive
same,outcome,[6],inactive
same,outcome,[7],inactive
same,outcome,[8],inactive
same,outcome,[9],inactive
same,outcome,[10],inactive
same,outcome,[11],inactive
same,AC50,[12],2.2 µM (active)
same,outcome,[13],inactive
same,outcome,[14],inactive
O=[N+]([O-])c1c(Cl)c(Cl)cc(Cl)c1Cl,outcome,[1],inactive
same,outcome,[5],inactive
same,outcome,[7],inactive
same,outcome,[8],inactive
same,outcome,[9],inactive
same,outcome,[10],inactive
same,outcome,[11],inactive
same,outcome,[13],inactive
same,outcome,[14],inactive
ClCCBr,outcome,[1],inactive
same,outcome,[3],inactive
same,outcome,[4],inactive
same,outcome,[5],inactive
same,outcome,[6],inactive
same,outcome,[7],inactive
same,outcome,[8],inactive
same,outcome,[10],inactive
same,outcome,[11],inactive
same,outcome,[12],inactive
same,outcome,[13],inactive
same,outcome,[14],inactive
C=CC(=O)N(C)C,outcome,[1],inactive
same,outcome,[3],inactive
same,outcome,[15],inactive
same,outcome,[4],inactive
same,outcome,[5],inactive
same,outcome,[7],inactive
same,outcome,[8],inactive
same,outcome,[9],inactive
same,outcome,[10],inactive
same,outcome,[11],inactive
same,outcome,[13],inactive
same,outcome,[14],inactive
O=S(=O)(c1ccc(Cl)cc1)c1ccc(Cl)cc1,outcome,[1],inactive
same,outcome,[2],inactive
same,outcome,[3],inactive
same,outcome,[15],inactive
same,outcome,[4],inactive
same,outcome,[7],inactive
same,outcome,[8],inactive
same,outcome,[9],inactive
same,outcome,[10],inactive
same,outcome,[13],inactive
same,outcome,[14],inactive
same,outcome,[16],inactive
same,outcome,[17],inactive
CC(C)(C)CC(C)(C)c1ccc(O)cc1,outcome,[2],inactive
same,outcome,[18],inactive
same,outcome,[3],inactive
same,outcome,[4],inactive
same,outcome,[5],inactive
same,outcome,[6],inactive
same,outcome,[7],inactive
same,outcome,[8],inactive
same,outcome,[9],inactive
same,outcome,[10],inactive
same,outcome,[11],inactive
same,AC50,[12],11 µM (active) [middle of 4 runs]
same,outcome,[13],inactive
same,AC50,[14],16 µM (active) and 16.4 µM (active)
same,outcome,[14],inactive
same,AC50,[16],7.99 µM (active)
same,AC50,[17],7.17 µM (active)
O=c1[nH]c(=O)[nH]c(=O)[nH]1,outcome,[1],inactive
same,outcome,[2],inactive
same,outcome,[3],inactive
same,outcome,[15],inactive
same,outcome,[5],inactive
same,outcome,[6],inactive
same,outcome,[7],inactive
same,outcome,[8],inactive
same,outcome,[9],inactive
same,outcome,[10],inactive
same,outcome,[11],inactive
same,outcome,[12],inactive
same,outcome,[13],inactive
same,outcome,[14],inactive
same,outcome,[16],inactive
same,outcome,[17],inactive
O=C(O)C(F)(F)C(F)(F)C(F)(F)C(F)(F)C(F)(F)C(F)(F)C(F)(F)C(F)(F)C(F)(F)C(F)(F)F,outcome,[1],inactive
same,outcome,[18],inactive
same,AC50,[3],57.2 µM (active)
same,outcome,[3],inactive
same,outcome,[15],inactive
same,AC50,[4],129 µM (active)
same,outcome,[5],inactive
same,outcome,[6],inactive
same,AC50,[7],154 µM (active)
same,outcome,[7],inactive
same,outcome,[10],inactive
same,AC50,[11],95.5 µM (active)
same,outcome,[11],inactive
same,AC50,[13],25 µM (active)
same,outcome,[13],inactive
same,AC50,[14],58.3 µM (active) and 37.6 µM (active)
same,AC50,[16],33 µM (active) and 5.02 µM (active)
same,outcome,[16],inactive
same,AC50,[17],31.9 µM (active) and 4.88 µM (active)
same,outcome,[17],inactive
CCSC(C)CC1CC(=O)C(C(CC)=NOC/C=C/Cl)=C(O)C1 (stereo not drawn),outcome,[1],inactive
same,outcome,[2],inactive
same,outcome,[3],inactive
same,outcome,[4],inactive
same,outcome,[5],inactive
same,outcome,[6],inactive
same,outcome,[7],inactive
same,outcome,[8],inactive
same,outcome,[10],inactive
same,outcome,[11],inactive
same,outcome,[13],inactive
same,outcome,[14],inactive
same,outcome,[16],inactive
same,outcome,[17],inactive
